From PubChem BioAssay (NCI)
The panel holds about 83,000 compounds, 20% with a hit somewhere; the sample as a whole holds those more often.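 Values shown are percent growth following 48 h exposure of cells in 96-well plates to a single concentration of compound; below 10 was considered active.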 Values without a mark were called inactive. The source made the active and inactive calls.

System: SR leukemia
Assay: NCI-60 one-dose screen, 48 h (100 = growth as untreated, 0 = no growth, -100 = all killed)
Conditions: 10 µM unless noted

SMILES | growth
COC(=O)[C@]12CCC(C)(C)C[C@H]1C1=CC[C@@H]3[C@@]4(C)C/C(=C/c5cccnc5)C(=O)C(C)(C)[C@@H]4CC[C@@]3(C)[C@]1(C)CC2 | 47.7% [100 µM]
N#C/C(C(=O)c1ccccc1)=C1/C(=O)Nc2ccc(Br)cc21 | 101%
CCCSc1nc(N)nc2nc[nH]c12 | 107%
C=C(C)[C@@H]1CC[C@]2(C(=O)N3CCN(C)CC3)CC[C@]3(C)[C@H](CC[C@@H]4[C@@]5(C)C/C(=C/c6ccncc6)[C@H](O)C(C)(C)[C@@H]5CC[C@]43C)[C@@H]12 | -14.3% [100 µM] (active)
CC[C@@](C)(NC(=O)[C@H](C)NC(=O)CCNC(=O)C(C)(C)NC(=O)[C@H](C)NC(=O)[C@@H]1CCCN1C(=O)[C@@](C)(CC)NC(=O)[C@H](Cc1ccccc1)NC(=O)C1CCCN1C(=O)C(C)(C)NC(=O)C1CCCN1C(=O)C(C)(C)NC(C)=O)C(=O)NCCC(=O)N[C@@H](CC(C)C)C(=O)NC(C)(C)C(=O)NCCC(=O)N[C@@H](CC(C)C)C(=O)NC(C)(C)C(=O)NC(C)(C)C(=O)N[C@@H](CC(C)C)C(=O)NCCC(=O)NCO (some centres not stated) | -50.9% (active)
C#C[C@]1(O)CC[C@H]2[C@@H]3CC=C4c5nc(Nc6ncccn6)sc5CC[C@]4(C)[C@H]3CC[C@@]21C | 17.8%
CC(C)(C)c1cc(C(=O)N2CCC(C(=O)NCCN)CC2)cc(C(C)(C)C)c1 | 98.4%
CCOC(=O)/C(C#N)=C(\C)CCc1ccccc1 | 153%
COc1ccc2c3ccnc(C(F)(F)F)c3n(CCCCN)c2c1 | 26.9%
CCN(CC)c1ccc2cc(C(Nc3ccc(Br)c(C(F)(F)F)c3)c3nnnn3C(C)(C)C)c(=O)oc2c1 (configuration not stated) | 98.8%
C[N+](C)(C)c1ncnc2[n-]cnc12 | 107%
O=S(=O)(c1ccc(N/N=C\c2ccccc2Cl)cc1)c1ccc(N/N=C/c2ccccc2Cl)cc1 | 88.5%
CCCOc1ccc(-c2nc(-c3ccc(N)cc3)cs2)cc1 | 73.9%
O=C(NCc1ccc(Cn2c(=O)sn(-c3ccccc3)c2=O)cc1)OCc1ccc2c(Br)cc(Br)c(O)c2n1 | 4.62% (active)
N#CCCc1c[nH]c2ccccc12 | 91.5%
C=CCCCCCCCCC(=O)OC(C)C | 89%

SMILES | growth
COc1cc2c(cc1OCCCCCOc1ccc(-n3c(C)nc4ccccc4c3=O)cc1)N=C[C@@H]1CCCN1C2=O | -25.4% (active)
Cc1cccc(/C=C2\N=C(c3ccccc3)N(c3ccc(S(N)(=O)=O)cc3)C2=O)c1 | 69.6%
Clc1ccc(/C=N/Nc2nc3ccccc3s2)c(Cl)c1 | 91%
CCOC(=O)COc1c(C)cc(SSc2cc(C)c(OCC(=O)OCC)c(C)c2)cc1C | 90.9%
Nc1nc(Nc2ccccc2)c2ncn(Cc3cc4c(cc3Br)OCO4)c2n1 | 10.5%
CCOC(=O)c1c[nH]n2c(=S)ncnc12 | 107%
CC1(C)CC[C@]2(C(N)=O)CC[C@]3(C)C(=CC[C@@H]4[C@@]5(C)C/C(=C/c6cccnc6)C(=O)C(C)(C)[C@@H]5CC[C@]43C)[C@@H]2C1 | 8.68% [100 µM] (active)
O=[N+]([O-])c1cc(CCl)ccc1OCCBr | 102%
O=C1COCCN1c1ccc(Nc2nc(Cl)nc(N3CCOCC3)n2)cc1 | 88.9%
O=C(OCc1ccc2c(Cl)cc(Cl)c(O)c2n1)N1CCNCC1 | 14.5%
Cc1ccc(S(=O)(=O)NCCCNc2nccc(-c3c(-c4cccc(F)c4)nc4occn34)n2)cc1 | 87.9%
COc1cc(Cl)cc(-c2nn(C(=O)NS(=O)(=O)c3ccccc3)cc2-c2ccncc2)c1 | 87.6%
Cn1cc(-c2noc(-c3cn(C)c4ncccc34)n2)c2cc(Cl)ccc21 | 82.2%
CC(C)CSc1ncnc2nc[nH]c12 | 119%
Cc1cnc([C@]23CC[C@@H](C)[C@H](C)[C@H]2C2=CC[C@@H]4[C@@]5(C)Cc6c([nH]c7ccccc67)C(C)(C)[C@@H]5CC[C@@]4(C)[C@]2(C)CC3)o1 | 121% [100 µM]
CC1(C)CC[C@]2(C(=O)O)CC[C@]3(C)C(=CC[C@@H]4[C@@]5(C)C/C(=C/c6ccco6)C(=O)C(C)(C)[C@@H]5CC[C@]43C)[C@@H]2C1 | 21.7% [100 µM]
